Compound activity (PubChem)
RORg inh = qHTS for inhibitors of ROR gamma transcriptional activity. Drosophila S2 Gal4-RORgamma UAS-luciferase reporter, 20 h. 310,000 compounds, 5.4% hits. Nuclear receptor ROR-gamma (Mus musculus), P51450. Potency, µM (top dose mostly 53.6 µM), for the others: at the top dose activity change, negative = inhibition, actives largely listed as inhibitors; further: nearly all actives have a fitted effect of over 60% in size
Target sequence (P51450 whole entry, looked up, the tested form may be a part): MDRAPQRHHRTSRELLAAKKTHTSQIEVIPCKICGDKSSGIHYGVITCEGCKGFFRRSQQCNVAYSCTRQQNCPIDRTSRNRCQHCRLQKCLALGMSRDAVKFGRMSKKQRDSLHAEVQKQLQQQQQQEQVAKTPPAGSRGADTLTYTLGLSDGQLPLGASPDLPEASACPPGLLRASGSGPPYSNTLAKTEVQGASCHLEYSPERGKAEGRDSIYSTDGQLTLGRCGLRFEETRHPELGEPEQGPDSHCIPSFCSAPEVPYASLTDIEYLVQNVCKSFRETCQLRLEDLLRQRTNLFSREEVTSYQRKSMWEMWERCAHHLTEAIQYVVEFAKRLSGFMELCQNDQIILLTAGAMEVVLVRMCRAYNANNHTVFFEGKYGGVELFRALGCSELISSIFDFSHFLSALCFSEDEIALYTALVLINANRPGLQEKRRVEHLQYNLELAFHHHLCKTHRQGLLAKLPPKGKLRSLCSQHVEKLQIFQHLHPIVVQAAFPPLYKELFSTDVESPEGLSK
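A Gal4/UAS one-hybrid system in insect cells: metallothionein-promoter Gal4–ROR gamma fusion plus Photinus luciferase reporter. Copper sulfate 700 uM final, 20 hr ambient incubation, luminescent detection after 10 min with reagent.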
Tau fibril FP = qHTS for Inhibitors of Tau Fibril Formation, Fluorescence Polarization; K18 P301L tau heparin fibrillization, Alexa594 FP, 6 h; Potency, µM (series often up to 57.7 µM), for the others: at the top dose activity, negative = inhibition, usual class: inhibitors; 280,000 compounds, 0.39% hits; AID 1468, 2008; further: nearly all actives have a fitted effect of over 55% in size
Target sequence (P10636 561-689 P618L limits assumed): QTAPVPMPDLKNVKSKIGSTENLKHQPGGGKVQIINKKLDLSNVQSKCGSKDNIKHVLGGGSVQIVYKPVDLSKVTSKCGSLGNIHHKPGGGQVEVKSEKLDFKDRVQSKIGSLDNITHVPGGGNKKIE
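Recombinant K18 P301L […], labeled with Alexa 594 at 0.24 uM over 15 uM unlabeled; heparin inducer 20 uM final; 37 C, 6 hr; FP endpoint.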
Tau fibril ThT = qHTS for Inhibitors of Tau Fibril Formation, Thioflavin T Binding. Microtubule-associated protein tau (Homo sapiens), P10636. recombinant tau K18 P301L, heparin-induced fibrillization, ThT fluorescence. Potency, µM (highest dose often 57.4 µM), for inactives: at the top dose activity, negative = inhibition, hits mostly inhibitors. 270,000 compounds, 2.1% hits. AID 1460, 2008; further: nearly all actives have a fitted effect of over 55% in size
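Tau K18 P301L fragment (15 uM unlabeled plus 0.24 uM Alexa 594-labeled) in 100 mM sodium acetate pH 7 with compound, fibrillization induced by 20 uM heparin for 6 hr at 37 C. Thioflavin T (30 uM) added, fluorescence read after 1 hr (ex 450, em 510 nm).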
Tau fluor counter = Counterscreen qHTS for Inhibitors of Tau Fibril Formation, Fluorescence Polarization; 280,000 compounds, 0.93% hits; tau K18 P301L Alexa594 fluorescence, heparin fibrillization; Potency, µM (doses to about 57.7 µM), for the others: at the top dose activity change, negative = decrease; AID 1463, 2008; further: nearly all actives have a fitted effect of over 55% in size
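Human tau K18 P301L (15 uM unlabeled, 0.24 uM Alexa 594-labeled) in 100 mM sodium acetate pH 7 with 20 uM heparin, 6 hr at 37 C. ThT 30 uM added, 1 hr ambient; Alexa 594 FP and total fluorescence read at 555/632 nm.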
Gal4-VP16 FLuc = VP16 counterscreen qHTS for inhibitors of ROR gamma transcriptional activity | Potency, µM (top dose mostly 53.6 µM), inactives show at the top dose activity, negative = inhibition, actives largely listed as inhibitors | Drosophila S2 Gal4-VP16 UAS-luciferase, luminescence, 20 h | 310,000 compounds, 3.5% hits | AID 2546, 2010;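 further: Gal4-VP16 expression switched on by copper sulfate through the metallothionein promoter; nearly all actives have a fitted effect of over 50% in size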
Active calls of the source: *; ? = inconclusive; / = not tested or not shown; [ ] = another dose, or the depositor's remark. Most compounds without a hit are left out; they make up all but 7.3% or so of the library. The call rests on the fitted dose curve; in most records, active means well fitted curve in the direction sought with a large enough effect; inconclusive means small, poorly fitted or top-dose-only effect, or another doubt; inactive means no such curve, though single readings can be large; an effect the other way counts as inactive or inconclusive. On the % scale 0 is the no-effect control and ±100 the full control effect; potency means the concentration at half of the fitted maximal effect.

SMILES	RORg inh	Tau fibril FP	Tau fibril ThT	Tau fluor counter	Gal4-VP16 FLuc
Oc1cccc(/C=N/n2c(C3CCCCC3)n[nH]c2=S)c1	?	/	/	/	-4%
NC(N)=NC(=S)Nc1ccc(Cl)cc1	?	-2%	-11%	-15%	?
O=C(NC(=S)Nc1ccc(Br)cn1)c1cncc(Br)c1	0.5µM*	-6%	-12%	-3%	-4%
O=C1C=Cc2ccccc2/C1=C/c1[nH]c(=O)[nH]c1O	6.3µM*	-5%	-18%	-17%	?
Clc1ccc(-n2cc(-c3ccc(Br)cc3)[n+]3c2CCCCC3)cc1	3%	8%	-4%	2%	-10%
O=C(Nc1cccc(-c2nn[nH]n2)c1)c1csc2c1CCCC2	28%	/	/	/	-4%
CC1=CC(C)(C)NC(=S)N1c1cccc2cc(S(=O)(=O)O)ccc12	4%	?	32µM*	-29%	-11%
CC(C)CC(=O)NC(=S)Nc1cc(C(F)(F)F)ccc1N1CCOCC1	7.9µM*	7%	-6%	-21%	7.1µM*
Cc1nn(-c2ccccc2)c2sc(C(=O)NNC(=O)COc3cccc4ccccc34)cc12	8.9µM*	-1%	-14%	-23%	?
Cc1noc(C)c1-c1ccc2ncnc(NCc3cccc(F)c3)c2c1	-22%	/	/	/	?
O=c1nc2s/c(=C\c3ccc(-c4ccccc4[N+](=O)[O-])o3)c(=O)n2nc1-c1ccccc1	-5%	?	7.1µM*	?	-6%
NC(=S)N/N=C/c1ccc2cccc(OCc3ccccc3)c2n1	7.1µM*	/	/	/	?
COC(=O)c1cc2oc3ccccc3c2n1CC(=O)Nc1ccc(OC)c(OC)c1	/	-16%	-7%	-18%	/
COc1cc(NC(=O)C2CCN(c3cnc4ccccc4n3)CC2)cc(OC)c1OC	/	-4%	-4%	-10%	/
COc1ccc(NC(=O)CC2C(=O)N(c3ccc(F)cc3)C(=O)N2Cc2cccnc2)cc1 (centres undefined)	/	0%	13%	4%	/
CC1CCC(=C(C#N)C(=O)Nc2cccc(Cl)c2)CC1 (centres undefined)	8%	-7%	-1%	-18%	8%
COc1ccc(NC(=O)c2c(NCc3ccc(N(C)C)cc3)sc3c2CCC3)cc1	/	-13%	16µM*	?	/
CC(C)CO/N=C1/C[C@@H](O)[C@@H](O)[C@@H]2[C@@H]3C(=O)N(C4CCCCC4)C(=O)[C@H]3CC[C@H]12	12%[10 µM]	-3%[11.6 µM]	-1%[11.5 µM]	-3%[11.6 µM]	7%[10 µM]
CC(C)CNC(=S)NC(=O)c1ccccc1Cl	5µM*	-2%	1%	2%	11µM*
COc1ccc(NC(=O)NNC(=O)C(C)Oc2ccc(C(C)C)cc2)c(OC)c1 (centres undefined)	20µM*	/	/	/	?
CCc1ccc(NC(=S)NC(=O)c2c(-c3ccccc3Cl)noc2C)cc1	2.5µM*	-12%	/	?	?
CCN(CC)CC(=O)Nc1cccc2c1C(=O)c1ccccc1C2=O	?	3%	-14%	-24%	-16%
COc1cc(/C=C2\S/C(=N/S(=O)(=O)c3ccccc3)NC2=O)c([N+](=O)[O-])cc1OC	?	?	14µM*	?	13%
COCc1ccc(C(=O)NC2CCCc3c2cnn3-c2ccc(C)c(C)c2)o1 (centres undefined)	?	/	/	/	11µM*
CCCCCCCC/C=C\C/C=C\C/C=C\CCCC(=O)O	3%	1%	-12%	-2%	-3%
SMILES	RORg inh	Tau fibril FP	Tau fibril ThT	Tau fluor counter	Gal4-VP16 FLuc
O=C(Cc1ccccc1)Nc1nc2ccccc2[nH]1	13µM*	3%	-10%	-7%	16µM*
Cc1ccc(C(C)C)c(OCc2ccc(-c3nnco3)cc2)c1	4µM*	3%	?	-13%	?
COc1cc(-c2ccc(N=Nc3ccc4c(S(=O)(=O)O)cc(S(=O)(=O)O)c(N)c4c3O)c(OC)c2)ccc1N=Nc1ccc2c(S(=O)(=O)O)cc(S(=O)(=O)O)c(N)c2c1O	?	2.8µM*	1.6µM*	1µM*[quencher]	?
Oc1c(Br)cc(Br)cc1C=NCc1ccc(F)cc1	10µM*	?	20µM*	-7%	?
N#Cc1c(/N=C/c2ccco2)sc2c1CCC2	21%	-5%	?	-16%	8%
Nc1nc(CN2CCN(Cc3ccccc3)CC2)nc(N2CCCc3ccccc32)n1	10µM*	0%	-9%	2%	-6%
CCCCN(C)CC(O)Cn1cc(/C=C/C(=O)c2ccc(OC)c(OC)c2)c2ccccc21 (centres undefined)	/	2%	?	?	/
CC(C)N(C)NC(=S)Nc1ccccc1	-42%[10 µM]	4%	2%	-1%	?
COc1ccc2[nH]c3c(=O)n(N)c(C)nc3c2c1	?	6%	-7%	-4%	-2%
Cn1c(NCCCCO)nc2c1c(=O)n(Cc1ccc(Cl)cc1)c(=O)n2C	/	13%	-6%	-26%	/
CC1CCN(C(=O)CSc2nc(C(C)C)nc3c2c(=O)n(C)c(=O)n3C)CC1	-5%	/	/	/	-18%
CC1CC=CC2C1C(=O)N(Cc1ccccc1)C2c1ccc2ccccc2c1C=Cc1ccccc1 (centres undefined)	30%	/	/	/	11%
O=[N+]([O-])C(=C1Nc2ccccc2N1)C(Cl)=C(Cl)Cl	11µM*	?	?	-18%	?
CC1O[C@@H](O[C@H]2C(Oc3cc(O)c4c(c3)OC(c3ccc(O)cc3)CC4=O)OC(CO)C(O)C2O)C(O)C(O)C1O (some centres undefined)	7%	0%	1%	2%	1%
Cc1c(Cl)cccc1NC(=O)Nc1ccc2snnc2c1	/	18µM*	?	10µM*[quencher]	/
O=[N+]([O-])c1c(NCCO)cc(N2CCCCCC2)c2nonc12	?	/	/	/	1%
Cc1cc(NC(=O)CCCN2C(=O)/C(=C/c3cccs3)SC2=S)no1	-27%[10 µM]	-16%	3%	1%	?
Cc1ccccc1OCC(=O)Nc1ccc(Cc2ccncc2)cc1	?	-11%	3%	-5%	10µM*
NC(=O)CSc1n[nH]c(=O)n1CCc1ccccc1	-5%	/	/	/	0%
COc1cccc(CNC(=O)C2CCN(S(=O)(=O)c3ccc4c(c3)CCCN4C(C)=O)CC2)c1	/	-8%	2%	-10%	/
Cc1nc(NCc2ccccc2)c2nc(-c3ccccc3)n(C(C)CN(C)C)c2n1 (centres undefined)	11µM*	2%	-1%	-4%	18%
Cc1ccc2[nH]c(O)c(N=Nc3nc4ccccc4s3)c2c1	2.8µM*	1%	/	?	-2%
O=C1/C(=C/Nc2ccc3c(c2)OCO3)CCc2ccccc21	-71%	?	1.6µM*	7.9µM*[quencher]	11µM*
COc1ccc(C(=O)Nc2ccc(N3CCN(c4ccccc4)CC3)c(C(=O)O)c2)cc1	/	-2%	-14%	-7%	/
CCSC1=N/C(=C\c2ccc(C(=O)O)cc2)C(=O)S1	20%	-9%	-10%	-3%	11%
O=C(N/N=C/c1ccc([N+](=O)[O-])s1)c1ccccc1Br	1.8µM*	7%	-18%	-22%	6.3µM*
